# Screening results from PubChem.
# An excerpt weighted towards active compounds, which were near 1.4% of everything screened.
# Insulin prom inh = TRM-6 insulin promoter activity inhibition | AID 1273 | inhibition, % at 2 µM | hit rate 0.9% among 130,000 | TRM-6 cells (human fetal islet line), insulin promoter-eGFP reporter, imaging; reporter expression induced with tamoxifen;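 active = inhibition above the mean plus 3 SD, with well images judged a real hit on visual review, cut at about 60% in these data, passing the limit was not always enough; inconclusive = inhibition over the cutoff but images rejected on review; inactive = inhibition not above the cutoff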
# HUVEC tox IL1B = toxic to HUVEC cells under IL-1B stimulation; HUVEC cell count loss, Hoechst imaging, IL-1B stimulated; hit rate 0.41% among 94,000; cell count reduction, % at 2 µM;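 active = cell count reduction more than 3 SD above the screen-wide mean, cut at about 70% in these data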;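 also: normalized per plate to untreated control cells as the no-loss baseline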
# NFkB transloc pot = enhances IL-1B driven NFkB nuclear translocation. hit rate 0.3% among 94,000. HUVEC IL-1B NFkB p65 nuclear translocation imaging. activation, % at 2 µM;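 active = activation above 40%, about the mean plus 3 SD, also judged a hit on visual image review; inconclusive = activation above 40% but not a hit on visual review; inactive = activation not above 40% and no visual hit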;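 also: percent activation is computed from the nuclear over cytoplasmic p65 intensity ratio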
# IL1B NFkB inh = blocks IL-1B driven NFkB nuclear translocation in HUVEC cells | hit rate 0.43% among 94,000 | AID 796 | inhibition, % at 2 µM | HUVEC IL-1B NFkB p65 nuclear translocation imaging;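 active = inhibition above about 30% together with a positive call from visual inspection of the well image, limit read from the data; inconclusive = inhibition above a set limit but visual check negative; inactive = inhibition not above a set limit, visual check negative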;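 also: nuclear over cytoplasmic p65 intensity ratio measured by imaging; 0% = IL-1B stimulated DMSO wells and 100% = unstimulated DMSO wells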
# The depositor's hits bear a star; ? = inconclusive; · = no result given.
SMILES,Insulin prom inh,HUVEC tox IL1B,NFkB transloc pot,IL1B NFkB inh
CCOc1ccc(S(=O)(=O)n2cc(-c3ccc(F)cc3)c(N)n2)cc1,87*,8,-8,8
COC(=O)c1ccc2c(=O)n(CCCCCC(=O)NCc3ccc4c(c3)OCO4)c(=O)[nH]c2c1,0,90*,-25,25
CSc1nc(-c2ccccc2)nn1C(=O)c1ccc(Cl)cc1,4,-15,3,-2
CCOC(=O)C1CCN(C(=O)c2cccc(Cl)c2)CC1,-408,-18,29,-29
O=C(NCCc1ccccc1)c1nc2c(nnn2Cc2ccccc2Cl)c(=O)[nH]1,-58,-16,-15,15
FC(F)Oc1ccc(NC(=S)NCc2ccccc2)cc1,16,·,·,·
CCOC(=O)c1c(NC(=O)COC)sc(C)c1C,?,-25,49*,-49
COc1ccc2c(c1)C1(Nc3ccccc3-c3nc4ccccc4n31)C(=O)N2 (stereo not given),14,71*,-16,16
Cc1ccc2c(n1)CC(C)(C)C/C2=N\O,90*,-33,10,-10
COC(=O)[C@H](C)NC(=O)Nc1cccc(C(F)(F)F)c1,1,-2,20,-20
COc1cc(C)nc(N2CCC(C(=O)NC3CCCCC3)CC2)n1,-3,25,-4,4
CSCCOC(=O)C1=C(C)Nc2ccc(C)cc2S1,36,-7,-58,58*
O=C(CSc1nnc(-c2ccccc2)o1)OCc1ccccc1,-21,-1,69*,-69
Cn1c(N)c(C(=O)CSc2nc(N)cc(N)n2)c(=O)n(C)c1=O,-64,·,·,·
Cc1ccc(Oc2nc(-c3cccnc3)nc3ccccc23)c([N+](=O)[O-])n1,22,·,·,·
Cc1ccc(CSCCNC(=O)/C=C/c2ccccc2Cl)cc1,·,-48,4,-4
Cc1cc(C)c(S(=O)(=O)Nc2ccc3c4c(cccc24)CC3)c(C)c1,-123,59,-42,42*
CS(=O)(=O)Nc1ccc2c(c1)C(=O)OC2,67,-11,57*,-58
Cc1nnc(N2CCCCC2)c2ccccc12,21,-3,7,-7
COc1ccc(C(=O)N/N=C/C2CC=CCC2)cc1OC (stereo not given),-14,·,·,·
O=C1Nc2cc3c(cc2Sc2ccccc21)OCCO3,90*,-14,?,-43
CCN(CC)c1ccc2cc(-c3nc4ccccc4n3C)c(=O)oc2c1,-138,59,-34,34*
Cc1cc(C)n(C(=O)c2ccc(NC(=O)CC(C)C)cc2)n1,74*,18,9,-9
C(=C\c1nc(-c2cccnc2)no1)/c1ccccc1,70*,·,·,·
CCN(CC)S(=O)(=O)c1ccc(NC(=O)C2c3ccccc3Oc3ccccc32)cc1,-50,·,·,·
SMILES,Insulin prom inh,HUVEC tox IL1B,NFkB transloc pot,IL1B NFkB inh
O=C(Nc1ccc(NC(=S)NC(=O)C(c2ccccc2)c2ccccc2)cc1)c1ccccc1,33,-4,-6,6
CCC(C(=O)OCC(=O)Nc1cccc(OC)c1)c1ccccc1 (stereo not given),73*,·,·,·
CCC1C(=O)Nc2nc(-c3ccccc3)c(-c3ccccc3)n2N=C1C (stereo not given),-62,13,120*,-120
COc1ccc(N(Cc2cc3cc(OC)ccc3[nH]c2=O)C(=O)c2cccnc2)cc1,0,-34,8,-8
Cc1occc1C(=O)NC1CCCc2ccccc21 (stereo not given),-20,80*,-7,7
C=CC(O)Cc1c(C)n[nH]c1C (stereo not given),77*,0,29,-29
CC(=O)Nc1cccc(-c2nc3ccccc3[nH]2)c1,21,·,·,·
C=CCn1c(SCc2ccc(C#N)cc2)nnc1-c1ccc(C)cc1,-59,-7,4,-4
COc1ccc(/C=C2\SC(=S)N(CC(=O)Nc3nnc(C)s3)C2=O)cc1,37,·,·,·
CCCCCC(=O)N/N=C(\C)c1ccc(Cl)cc1,100*,-11,4,-4
CC(C)CC(=O)OCc1cn(-c2ccccc2)nn1,·,-97,6,-6
CS(=O)(=O)N1CCC(C(=O)Nc2ccc(Cl)c(Cl)c2)CC1,55,·,·,·
O=C(Nc1ccc2c(c1)OCO2)c1cccc(F)c1,40,90*,-12,12
FC(F)(F)c1ccc2c(c1)nc1n2CCCC1,73*,-1,3,-3
CCc1cc2c(NCC3CCCO3)ncnc2s1 (stereo not given),74*,-20,15,-15
CCN1CCN(C(=O)Nc2ccccc2OC)CC1,-7,92*,-4,4
Cc1ccsc1C(C(=O)NC(C)(C)C)N(C(=O)c1csnn1)c1ccccc1 (stereo not given),-67,·,·,·
C/C(CC(=O)NCc1ccc(F)cc1)=N\NC(N)=S,0,·,·,·
COc1ccc(C(c2sc3nc(C)nn3c2O)N2CCC(C(N)=O)CC2)cc1OC (stereo not given),80*,·,·,·
O=c1c2ccccc2c(/C=N/c2ncn[nH]2)c(O)n1Cc1ccccc1,71*,-23,38,-38
CC(C)c1nc2cc3ccccc3cc2[nH]1,86*,21,7,-7
CSCCC(NS(=O)(=O)c1ccc(Cl)cc1)C(=O)OCC(=O)NC1CC1 (stereo not given),3,2,-5,5
Cc1cc(OCC(=O)O/N=C(\N)c2ccccc2)ccc1Br,-25,·,·,·
COc1cccc(OC)c1OCCN(C)C,70*,13,-10,10
O=C(O)C(Cc1c[nH]c2ccccc12)N1CCS(=O)(=O)CC1 (stereo not given),-35,·,·,·
SMILES,Insulin prom inh,HUVEC tox IL1B,NFkB transloc pot,IL1B NFkB inh
O=C1C=C(Nc2ccc(Cl)cc2)CC(c2ccc(Cl)cc2)C1 (stereo not given),·,-6,2,-2
Nc1cccnc1Sc1cc(Cl)cc(Cl)c1,90*,-16,-26,26
O=C(NCC(F)(F)F)Nc1cccnc1,47,90*,-77,77*
CCOC(=O)Nc1oc2ccccc2c(=O)c1C,42,-6,-36,36*
Cn1cnc([N+](=O)[O-])c1Sc1ncccc1N,-10,-10,-1,1
Cc1ccc(NC(=O)CCSc2nc(C)cc(C)n2)cc1,-21,13,-15,15
COc1ccc(-c2[nH]ncc2C=O)cc1,60*,·,·,·
CCCNC(=O)Cn1cnc2sc(C(=O)Nc3cc(OC)c(OC)c(OC)c3)c(C)c2c1=O,·,-18,12,-12
Cc1cc(Cl)ccc1NC(=O)CCCN1C(=O)CCC1=O,50,-4,-43,43*
Clc1cncc(Cl)c1N/N=C/c1ccncc1,62*,·,·,·
CC(=O)CCc1c(C)c2cc(C)ccc2[nH]c1=O,70*,-35,38,-38
COc1ccc(C(=O)c2sc3nc(C)cc(-c4cccs4)c3c2N)cc1,-178,·,·,·
CC12C=CC3(O1)C(C(=O)N(c1cccnc1)C3C(=O)NC1CCCCC1)C2C(=O)Nc1ccccc1 (stereo not given),18,-31,-31,31*
O=C(Nc1cccc([N+](=O)[O-])c1)c1ccncc1,39,·,·,·
CCCN1Cc2cccc(C(=O)NCc3cccs3)c2C1=O,65,-7,-6,6
COC(=O)c1ccc(Oc2nc(C(N)=O)cc(-c3ccccc3)n2)cc1,61*,8,-2,2
